Source: PubChem BioAssay (NCI)
About 83,000 compounds went through this panel and 20% of them were active in at least one assay; those are over-represented in the sample as a whole.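 Assay: single dose, 48 h. Readout: percent growth (0 = no net growth; negative = cell death). Active: <10.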 The source made the active and inactive calls.

test system: MDA-MB-231 breast; assay: NCI-60 one-dose screen, 48 h (100 = growth as untreated, 0 = no growth, -100 = all killed); settings: 10 µM unless noted

Row | Compound | growth
1 | C=C1CCC2C3(C)COC(c4cc(F)cc(F)c4)OC3CCC2(C)C1CC(O)C1=CCOC1=O (stereo unspecified) | 63.2% (inactive)
2 | CC(=O)Nc1ccc(C(=O)NC(=S)Nc2ccc(S(N)(=O)=O)cc2)cc1 | 99.3% (inactive)
3 | COc1cc(C2CC(c3cc(OC)c(OC)c(OC)c3)=Nc3c(N)nc(N)nc3N2)ccc1Oc1nc(NCCO)nc(N2CCOCC2)n1 (stereo unspecified) | 102% (inactive)
4 | O=C(COc1ccc(NC(=O)Nc2ccc(Cl)c(Cl)c2)cc1)N=Nc1c(O)[nH]c2ccc(Br)cc12 | -59.3% (active)
5 | Cn1cc(NC(=O)c2cc(NC(=O)c3ccc(C#Cc4ccccc4)cc3)cn2C)cc1C(=O)NCCCN1CCOCC1 | 4.99% (active)
6 | COCOc1cc2oc(C(=O)N[C@@H](Cc3ccccc3)C(O)C(=O)NCc3ccccc3)c(C)c(=O)c2cc1OCOC (stereo partly specified) | 20.7% (inactive)
7 | Cc1ccc(C(=O)CSc2nc3ccc(C)cc3c(=O)n2-c2ccc(F)cc2)cc1 | 21.3% (inactive)
8 | CN(C)CCn1c2ccccc2c2nc3ccc([N+](=O)[O-])cc3nc21 | 5.52% (active)
9 | COc1cc2c(c(OC)c1OC)C(=O)CC(c1cccc(NC(=O)c3cc(NC(=O)[C@H](CO)NC(=O)OC(C)(C)C)ccc3Cl)c1)O2 (stereo partly specified) | 6.43% (active)
10 | Cc1cccc(NC(=O)[C@]23CCC(C)(C)CC2C2=CCC4[C@@]5(C)C[C@@H](O)[C@H](O)[C@@](C)(CO)C5CC[C@@]4(C)[C@]2(C)CC3)c1 (stereo partly specified) | -19.1% (active)
11 | CC(=O)Nc1ccc(-n2cnc3ccc(-c4ccc(O)cc4)cc32)cc1 | 70.4% (inactive)
